In PubChem BioAssay:

Biological target: Tumor necrosis factor receptor superfamily member 10B (Homo sapiens) (UniProt O14763)
Assay: viability loss of caspase-8 NB7 cells with TRAIL – with/without TRAIL, luminescence panel, confirmation (AID 651596)
Settings: NB7 neuroblastoma + caspase-8, TRAIL sensitization, NB7 Caspase-8, with TRAIL, mean of runs, at 10 µM, stronger effect = higher value

Tumor necrosis factor receptor superfamily member 10B (Homo sapiens), sequence (O14763 whole entry, looked up): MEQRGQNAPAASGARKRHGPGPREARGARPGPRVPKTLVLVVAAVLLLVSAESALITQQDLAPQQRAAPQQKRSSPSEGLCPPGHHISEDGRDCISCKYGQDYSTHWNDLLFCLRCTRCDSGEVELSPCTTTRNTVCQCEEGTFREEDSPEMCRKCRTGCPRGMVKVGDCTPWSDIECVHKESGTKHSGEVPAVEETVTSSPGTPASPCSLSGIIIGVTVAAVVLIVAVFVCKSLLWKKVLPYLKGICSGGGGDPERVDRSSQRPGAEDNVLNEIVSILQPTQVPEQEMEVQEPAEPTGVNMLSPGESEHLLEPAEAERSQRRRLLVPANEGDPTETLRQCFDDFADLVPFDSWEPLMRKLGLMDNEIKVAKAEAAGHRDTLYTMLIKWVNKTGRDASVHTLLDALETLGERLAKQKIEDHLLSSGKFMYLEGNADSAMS

| SMILES | activity |
| --- | --- |
| Clc1ccccc1-c1nnc(-c2ccc3c(c2)OCO3)o1 | 53.9% |
| CNC[C@H](Cc1ccccc1)NC[C@@H](Cc1cccc2ccccc12)NCCc1ccc(C)cc1 | 95.4% |
| O=C(NC(=S)N1CCN(c2ccc(C(F)(F)F)cc2[N+](=O)[O-])CC1)c1cccs1 | 60.9% |
| CC(C)c1ccc(NC(=O)Nc2nc(C(N)COCc3ccccc3)cs2)cc1 (stereo not given) | 47.9% |
| Cc1ccc(Cn2ncc(Cl)c(Cl)c2=O)cc1 | 97.2% |
| C/C(=N\NC(=O)c1ccc(O)cc1)c1cccc(NC(=O)c2ccccc2C)c1 | 59.9% |
| COc1ccc(C2=NN(C(=O)COC(=O)c3ccc(S(C)(=O)=O)c([N+](=O)[O-])c3)C(c3ccco3)C2)cc1 (stereo not given) | 92.5% |
| Nc1nc(N)c2cc(S(=O)(=O)c3cccc(C(F)(F)F)c3)ccc2n1 | 60.4% |
| Cn1c(-c2ccccc2)c(C(=O)CCl)c2ccccc21 | 99.2% |
| O=C(CCS(=O)(=O)c1ccccc1)Nc1ccc(-c2nc3ccccc3s2)cc1 | 58% |
| Cc1ccc(/C=N/Nc2nnc(Cl)c3ccccc23)cc1 | 82.6% |
| Cc1ccc(-c2nc(N/N=C/c3ccncc3)c3ccccc3n2)cc1 | 98% |
| c1ccc2c(c1)COc1c3cc4c(cc3nn1-2)OCO4 | 67.7% |
| Cc1ccnc(NC(=O)c2ccc(OCC3CCCO3)cc2)c1 (stereo not given) | 94.4% |
| Cc1cccc(Nc2nc(N)nc(CCl)n2)c1 | 97.7% |
| Nc1c(-c2ccccc2)cnn1-c1ccccc1 | 44.6% |
| CS(=O)(=O)c1nc(-c2ccc(Br)cc2)cc(-c2ccccc2)c1C#N | 94% |
| C=CCOc1ccc(/C=C/C(C)=N\O)cc1 | 57.2% |
| COc1ccc(/C=N/Nc2cc(C)nc(-n3nc(C)cc3C)n2)c(OC)c1 | 6.72% |
| CCc1ccc(NC(=O)Nc2cccs2)cc1 | 59% |

| SMILES | activity |
| --- | --- |
| N#Cc1cccnc1N1CCN(C(=O)c2cccc3c2C(=O)c2ccc(Cl)cc2S3(=O)=O)CC1 | 98.4% |
| Cc1cccc(-c2noc(-c3csc([C@@H]4C[C@H](O)[C@@H](CO)O4)n3)n2)c1 | 36.7% |
| CCc1ccc(-c2cc(C(=O)N/N=C/c3c[nH]c4ccccc34)[nH]n2)cc1 | 41.6% |
| CNc1nc(N/N=C/c2cc([N+](=O)[O-])ccc2F)nc(Nc2ccccc2)n1 | 71.5% |
| Cc1nc2c(ccc3nc(NC(=O)c4ccc5c(c4)OCCO5)sc32)s1 | 82.8% |
| CCOc1ccc(OCC(=O)N(CCC2=CCCCC2)c2c(N)n(Cc3ccccc3)c(=O)[nH]c2=O)cc1 | 48.6% |
| CN(C)CCCNC(=O)C[C@H]1C[C@H](C(=O)N2CCCCC2)[C@@]2(CCc3ccccc3)c3[nH]c4ccc(Cl)cc4c3CCN2C1=O | 35.8% |
| CCOc1ccc(N/C=C/C(=O)c2ccccc2)c([N+](=O)[O-])c1 | 92.7% |
| COc1cc2nc(N3CCN(c4cc(C)ccc4C)CC3)nc(N)c2cc1OC | 56.7% |
| CCCc1cc(C(=O)N/N=C/c2ccc(CC)s2)c2ccccc2n1 | 68.8% |
| CCCn1c(Nc2nc3ccccc3n2C)nc2ccccc21 | 38.1% |
| CCCCCC(=O)N1C[C@H](n2cc(COC(=O)c3ccccc3)nn2)[C@@H](O)C[C@@H]1c1ccc(Cl)cc1 | 72.6% |
| CCOC(=O)c1c(CSC(=N)N)n(-c2ccc(C)cc2)c2cc(Br)c(OC(C)=O)cc12 | 90.7% |
| COc1ccccc1NC(CC(=O)c1ccccc1)C(=O)OCC(=O)c1ccc(C)cc1 (stereo not given) | 65% |
| C#Cc1ccc([C@H]2C=C(C(=O)Nc3ccccc3)O[C@@H](OCc3ccc(CO)cc3)C2)cc1 | 92% |
| O=C(Cn1ncc(Cl)c(Cl)c1=O)NC1CCCCC1 | 98% |
| Cc1ccc(NC(=O)CSc2nn(-c3ccccc3)c(=S)s2)cc1S(=O)(=O)N(C)C | 22.1% |
| C=C1CC2(CC(c3ccccc3)OC(c3ccccc3)C2)OC1=O (stereo not given) | 47% |
| COc1ccc(-c2nn(-c3ccccc3)cc2/C=N/NC(=O)c2ccc(Br)o2)cc1 | 79.5% |
| N#Cc1c(NC(=O)c2ccccc2)sc2c1CCCCC2 | 46.5% |

Test system: not listed separately
Assay: as above
Settings: NB7 neuroblastoma + caspase-8, without TRAIL, NB7 Caspase-8, without TRAIL, mean of runs, at 10 µM

| SMILES | activity |
| --- | --- |
| Clc1ccccc1-c1nnc(-c2ccc3c(c2)OCO3)o1 | 50.7% |
| CNC[C@H](Cc1ccccc1)NC[C@@H](Cc1cccc2ccccc12)NCCc1ccc(C)cc1 | 99.1% |
| O=C(NC(=S)N1CCN(c2ccc(C(F)(F)F)cc2[N+](=O)[O-])CC1)c1cccs1 | 62.1% |
| CC(C)c1ccc(NC(=O)Nc2nc(C(N)COCc3ccccc3)cs2)cc1 (stereo not given) | 80.4% |
| Cc1ccc(Cn2ncc(Cl)c(Cl)c2=O)cc1 | 99.3% |
| C/C(=N\NC(=O)c1ccc(O)cc1)c1cccc(NC(=O)c2ccccc2C)c1 | 61.3% |
| COc1ccc(C2=NN(C(=O)COC(=O)c3ccc(S(C)(=O)=O)c([N+](=O)[O-])c3)C(c3ccco3)C2)cc1 (stereo not given) | 98.5% |
| Nc1nc(N)c2cc(S(=O)(=O)c3cccc(C(F)(F)F)c3)ccc2n1 | 76.5% |
| Cn1c(-c2ccccc2)c(C(=O)CCl)c2ccccc21 | 99.2% |
| O=C(CCS(=O)(=O)c1ccccc1)Nc1ccc(-c2nc3ccccc3s2)cc1 | 42.8% |
| Cc1ccc(/C=N/Nc2nnc(Cl)c3ccccc23)cc1 | 73.8% |
| Cc1ccc(-c2nc(N/N=C/c3ccncc3)c3ccccc3n2)cc1 | 96.7% |
| c1ccc2c(c1)COc1c3cc4c(cc3nn1-2)OCO4 | 53.8% |
| Cc1ccnc(NC(=O)c2ccc(OCC3CCCO3)cc2)c1 (stereo not given) | 93.9% |
| Cc1cccc(Nc2nc(N)nc(CCl)n2)c1 | 96.8% |
| Nc1c(-c2ccccc2)cnn1-c1ccccc1 | 40.4% |
| CS(=O)(=O)c1nc(-c2ccc(Br)cc2)cc(-c2ccccc2)c1C#N | 98.9% |
| C=CCOc1ccc(/C=C/C(C)=N\O)cc1 | 71.7% |
| COc1ccc(/C=N/Nc2cc(C)nc(-n3nc(C)cc3C)n2)c(OC)c1 | 12.9% |
| CCc1ccc(NC(=O)Nc2cccs2)cc1 | 45.9% |

| SMILES | activity |
| --- | --- |
| N#Cc1cccnc1N1CCN(C(=O)c2cccc3c2C(=O)c2ccc(Cl)cc2S3(=O)=O)CC1 | 97.4% |
| Cc1cccc(-c2noc(-c3csc([C@@H]4C[C@H](O)[C@@H](CO)O4)n3)n2)c1 | 29.3% |
| CCc1ccc(-c2cc(C(=O)N/N=C/c3c[nH]c4ccccc34)[nH]n2)cc1 | 52.2% |
| CNc1nc(N/N=C/c2cc([N+](=O)[O-])ccc2F)nc(Nc2ccccc2)n1 | 86.5% |
| Cc1nc2c(ccc3nc(NC(=O)c4ccc5c(c4)OCCO5)sc32)s1 | 84.3% |
| CCOc1ccc(OCC(=O)N(CCC2=CCCCC2)c2c(N)n(Cc3ccccc3)c(=O)[nH]c2=O)cc1 | 1.7% |
| CN(C)CCCNC(=O)C[C@H]1C[C@H](C(=O)N2CCCCC2)[C@@]2(CCc3ccccc3)c3[nH]c4ccc(Cl)cc4c3CCN2C1=O | 82.6% |
| CCOc1ccc(N/C=C/C(=O)c2ccccc2)c([N+](=O)[O-])c1 | 89.7% |
| COc1cc2nc(N3CCN(c4cc(C)ccc4C)CC3)nc(N)c2cc1OC | 88.7% |
| CCCc1cc(C(=O)N/N=C/c2ccc(CC)s2)c2ccccc2n1 | 56.9% |
| CCCn1c(Nc2nc3ccccc3n2C)nc2ccccc21 | 50.4% |
| CCCCCC(=O)N1C[C@H](n2cc(COC(=O)c3ccccc3)nn2)[C@@H](O)C[C@@H]1c1ccc(Cl)cc1 | 61% |
| CCOC(=O)c1c(CSC(=N)N)n(-c2ccc(C)cc2)c2cc(Br)c(OC(C)=O)cc12 | 81.3% |
| COc1ccccc1NC(CC(=O)c1ccccc1)C(=O)OCC(=O)c1ccc(C)cc1 (stereo not given) | 69% |
| C#Cc1ccc([C@H]2C=C(C(=O)Nc3ccccc3)O[C@@H](OCc3ccc(CO)cc3)C2)cc1 | 93.4% |
| O=C(Cn1ncc(Cl)c(Cl)c1=O)NC1CCCCC1 | 98.5% |
| Cc1ccc(NC(=O)CSc2nn(-c3ccccc3)c(=S)s2)cc1S(=O)(=O)N(C)C | 17.6% |
| C=C1CC2(CC(c3ccccc3)OC(c3ccccc3)C2)OC1=O (stereo not given) | 73.1% |
| COc1ccc(-c2nn(-c3ccccc3)cc2/C=N/NC(=O)c2ccc(Br)o2)cc1 | 32.3% |
| N#Cc1c(NC(=O)c2ccccc2)sc2c1CCCCC2 | 49.6% |
